# PMC12136788
# Residue numbers refer to the chain shown, from its start. Over roughly 24,000 sequences, “enrichment r” has its median near 0.99; the highest 2% begin near 3.7. What follows is part of a selection rich in the highest values, with near analogues and random picks from the rest.
# T1: UNK ZnF1-3 (human, UniProt Q9C0B0 31-174)
# T1 sequence: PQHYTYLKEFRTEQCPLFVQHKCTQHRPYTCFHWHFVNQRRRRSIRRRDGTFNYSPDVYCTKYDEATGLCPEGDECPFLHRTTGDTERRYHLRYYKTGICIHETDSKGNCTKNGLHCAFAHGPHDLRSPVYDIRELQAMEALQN
# B1: chr16:45382771:45382772:-_ENSMUSG00000022661_ENSMUST00000163230|mus_mus|mus_mus_mus_hu_True|1_48 (ssRNA)
# RNA: GGGAGUUCUACAGUCCGACGAUCCUGGGUCAUGUUAUAAGACAAAUGGACAGGGAGGGCAUGCUUCUCAAAAAAUGUGAGCUAUUGACUAAGACUAACAAUAUUUAUCUAGCUAUAAAAAUAAGUUAAAUGAAUAAACAUUACCAACAGAGGAUUGAGCAUCA
# B2: chr16:45382771:45382772:-_ENSMUSG00000022661_ENSMUST00000163230|mus_mus|mus_mus_mus_hu_True|1_18 (ssRNA)
# RNA: B1 RNA with A87U, A117U, U121A, A123U, G124A, U125A, U126G
# B3: chr16:45382771:45382772:-_ENSMUSG00000022661_ENSMUST00000163230|mus_mus|mus_mus_mus_hu_True|18_58 (ssRNA)
# RNA: GGGAGUUCUACAGUCCGACGAUCCUGGGUCAUGUUAUAAGACAAAUGGACAGGGAGGGCAUGCUUCUCAAAAAAUGUGAACUACUCUCUAAGACUAACAAUAUUUAUCUAGCUAUAUAAAAAUAAGAAAUGAAUAAGUUAAGACAACAGAGGAUUGAGCAUCA
# B4: chr16:45382771:45382772:-_ENSMUSG00000022661_ENSMUST00000163230|mus_mus|mus_mus_mus_hu_True|18_18 (ssRNA)
# RNA: B3 RNA with A80G, C84U, C86G
# B5: chr16:45382771:45382772:-_ENSMUSG00000022661_ENSMUST00000163230|mus_mus|mus_mus_mus_hu_True|18_98 (ssRNA)
# RNA: B3 RNA with A38G, A39G, A41C, A43C, A80G, C84U, C86G
# B6: chr16:45382771:45382772:-_ENSMUSG00000022661_ENSMUST00000163230|mus_mus|mus_mus_mus_hu_True|18_48 (ssRNA)
# RNA: B3 RNA with A80G, C84U, C86G, U87A
# B7: chrX:12734859:12734860:+_ENSMUSG00000031010_ENSMUST00000089302|mus_hu|motif|central (ssRNA)
# RNA: GGGAGUUCUACAGUCCGACGAUCAUCACUGGCAGAGCCACGGACUACUUUCUUUGUGUGAAAUCCUGUAGUAAAGAGGAACCGGGCAGCAAGUUGAAUACUGAUCAUAGUGAUUUCUUCUGCUUCAGGCAACAGGUGAUCUUGCAACAGAGGAUUGAGCAUCA
# B8: chr8:21961785:21961786:+_ENSG00000158863_ENST00000289921|hu_mus|FALSE|FALSE (ssRNA)
# RNA: GGGAGUUCUACAGUCCGACGAUCCCAUGCAAAUGCCAAAGUGCAUUGAGUAUUGCCCAGCCUCUCAAACGAGUACAAAUCUCAAGUGUAGACCCACUCCACCAAGAUCUGCUCCUGUCCCACACCAGCACCCAUGUGUACUCACAACAGAGGAUUGAGCAUCA
# B9: 131934741_131943559_139_3pUTR_ENSG00000108010_ENST00000331244|human|control|control (ssRNA)
# RNA: GGGAGUUCUACAGUCCGACGAUCUUCUUUAGCUAACUCUGCCAUAACUUCGUUCAUCUGUGCACACUGUGGAGCCCAUGGUGCCCAGAAAUGGACCACAAGGAGGGACUUGGCUUUGAGGCGCAGCAGCUCCUCAAACUGCCCCAACAGAGGAUUGAGCAUCA
# B10: 88753824_88753944_1043_CDS_ENSMUSG00000053333_ENSMUST00000065694|mouse|control|control (ssRNA)
# RNA: GGGAGUUCUACAGUCCGACGAUCGGCAAAAUUACAGUCCUCCUUCCAGUCUAUGAUGCGGCAGAUGAACAGCGUGUUGGCAAAGUCUUUAGGUCGGGUCAUGAAGUCCUGGGGACAGUCCUUGAGAGGUACGUAAAUUCUAGGCAACAGAGGAUUGAGCAUCA
# B11: chr5:108714581:108714582:-_ENSG00000198961_ENST00000361557|hu_hu|FALSE|FALSE (ssRNA)
# RNA: GGGAGUUCUACAGUCCGACGAUCUGAAAGACCAGUGUAUGCCUCUGCCUCUCUGUUUUCCAACUCAAAUACUGUAUUGCCUAAUGAUUCCUGGUAUCUACUACCUUCCACGACUUCUGCAGAAAGUUGAAGAUGGUCAUUAUCCAACAGAGGAUUGAGCAUCA
# B12: chr15:31520727:31520728:-_ENSMUSG00000022234_ENSMUST00000022842|mus_mus|FALSE|FALSE (ssRNA)
# RNA: GGGAGUUCUACAGUCCGACGAUCAGUUUAUUCUUCAGAUUCUCCAGGCUUACGGAUGUCAUCAAUCUUCAGAAUCAUCCUAACCAUCUGGGUGGCAAGAGAGAUCUGCUGCUUUUUGCCAAUCAAGGUUUCUAUGACAUGCUGCAACAGAGGAUUGAGCAUCA
# B13: 86370578_86370698_3324_CDS_ENSMUSG00000021244_ENSMUST00000021670|mouse|control|control (ssRNA)
# RNA: GGGAGUUCUACAGUCCGACGAUCUGGCCUCACAAACACCCUGUCCCGGUUGCCUUCUCCUCUGUUCAUUUUCUCACGACUGUCUUCUCUUCUACCCAUCAUUUUAUCAUGGAAAUCUUCUUGCUUGACCAGACCUGGACCACGCAACAGAGGAUUGAGCAUCA
# B14: chr7:26236612:26236613:-_ENSG00000122566_ENST00000356674|hu_mus|motif|central (ssRNA)
# RNA: GGGAGUUCUACAGUCCGACGAUCAACAAACAGCUUCUUCACAGUCACAUGGGCUCCUGGUUUUCCAGACUCCUCUCUUGCGGCAGCACGUUUUGGCUCAACUACCCUGCCAUCAAUGGAAUGGGGCCUUGCAGCCAUGGCAGCCAACAGAGGAUUGAGCAUCA
# Molecular target: T1, UNK ZnF1-3
# Test: nsRBNS (natural sequence RNA bind-n-seq); RBNS binding buffer (assumed for nsRBNS): 25 mM Tris pH 7.5, 150 mM KCl, 3 mM MgCl2, 0.01% Triton X-100, 500 ug/ml BSA, 20 U/ml SUPERase-In, 4 C; UNK is unkempt and MSI1 is Musashi-1; names of the RNAs are library labels; protein concentration not given here; high values mean tight binding
row,Binder,binding signal [enrichment R]
1,B1,3.57
2,B2,2.42
3,B3,7.97
4,B4,5.7
5,B5,5.27
6,B6,5.66
7,B7,1.47
8,B8,1.22
9,B9,0.775
10,B10,1.63
11,B11,0.745
12,B12,0.637
13,B13,0.682
14,B14,0.995
